# Measured values taken from publication PMC5540273 (PLoS ONE, 2017).
# Assays:
# Details in all cases: concentration: 1 μM, replicates: in singlicate; n = 1
# CDK8 = system: CDK8
# CDK9 = system: CDK9
# CDKL1 = system: CDKL1
# CDKL2 = system: CDKL2
# CDKL3 = system: CDKL3
# CDKL5 = system: CDKL5
# CHEK1 = system: CHEK1
# CHEK2 = system: CHEK2
# CIT = system: CIT
# CLK1 = system: CLK1
# 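Further: KINOMEscan kinase panel screen.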
Structure (SMILES),%Inh (CDK8) [%],%Inh (CDK9) [%],%Inh (CDKL1) [%],%Inh (CDKL2) [%],%Inh (CDKL3) [%],%Inh (CDKL5) [%],%Inh (CHEK1) [%],%Inh (CHEK2) [%],%Inh (CIT) [%],%Inh (CLK1) [%]
Fc1ccc(-c2ncn(C3CCNCC3)c2-c2ccnc(Oc3ccc(-c4ccccc4)cc3)n2)cc1 [SB-245391],92.8,12,28,0,32,0,0,0,98.9,21
Cn1cc(-c2ccc3c(c2)CCN3C(=O)Cc2cccc(Cl)c2)c2c(N)ncnc21 [GSK2606590],100,0,0,42,0,4,3,0,26,30
c1ccc(-c2cnc3nccnn23)cc1 [AH20685],49,0,11,0,0,8,0,0,0,4
CCn1c(-c2nonc2N)nc2c(C#CC(C)(C)O)nc(OC[C@H](N)c3ccccc3)cc21 [GSK943949],4,0,0,0,0,12,0,0,61,24
CN1CCN(Cc2cccc(-c3ccc4c(Nc5ccc(Oc6ccccc6)cc5)ccnc4c3)c2)CC1 [GW578342],30,0,0,0,0,0,0,38,11,11
COc1ccc(Nc2nccc(NCCNC(=O)c3cc4ccccc4s3)n2)cc1 [GSK1379896],15,0,0,23,0,0,0,0,5,20
Cl.c1ccc(-c2ccc3c(Nc4ccc5[nH]ccc5c4)ccnc3c2)nc1 [GW440138],45,0,0,7,0,0,0,34,0,20
CCCCc1nn2ncccc2c1-c1ccnc(Nc2ccc(N3CCN(C)CC3)cc2)n1 [GW684941],26,0,22,99.3,66,0,0,13,30,8
Cl.NC(=O)c1cccc(Nc2nccc(Nc3ccc(Oc4c(Cl)cccc4Cl)c(Cl)c3)n2)c1 [GW659009],18,0,0,15,0,0,1,0,9,46
C[C@@H]1CC[C@@H](C(=O)Nc2ccccc2)CN1c1cc(-c2ccc3c(N)n[nH]c3c2)nc(N)n1 [GSK2286062],19,4,0,7,0,0,0,26,8,14
Cl.c1ccc(-c2ccc3c(Nc4ccc5[nH]ncc5c4)ccnc3c2)nc1 [GW440137],26,11,7,40,0,0,0,14,11,48
